These results are taken from the supplement of paper PMC9446081.

The structures appear in SMILES notation. Screen size: about 39,000 compounds; about 220 (0.56%) showed activity. The sample as a whole holds a higher share of actives than the screen did. A number with no mark means an inactive call.
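Also: Wild-type cells incubated without shaking, value is the mean of two biological replicates.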

This assay concerns Escherichia coli K-12 BW25113. Nature of the assay: relative growth (OD600 normalised to plate interquartile mean) (fraction); higher = less growth inhibition, active = 0.2 or less. As to conditions: 50 µM; LB; incubation time: overnight (16-24 h).
Regarding `Cc1cc(C(=O)Nc2cccc3c2O[C@@H](CN(C)S(=O)(=O)c2ccccc2)[C@H](C)CN([C@@H](C)CO)C3=O)n(C)n1`, the relative growth is 1.01. Consider `CN1C(=O)c2cc(NC(=O)c3cccs3)ccc2OC[C@H]2O[C@H](CC(=O)NCC(F)(F)F)CC[C@H]21`, for which the relative growth is 1. Regarding `O=C([O-])CCC(=O)OCC(NC(=O)C(Cl)Cl)C(O)c1ccc([N+](=O)[O-])cc1.[Na+]` (stereo not drawn), the relative growth is 0.0517 (active). As for `Cc1cn([C@H]2CC[C@@H](CO)O2)c(=O)[nH]c1=O`, the relative growth was 0.531. `COC(=O)N/N=C/c1c[n+]([O-])c2ccccc2[n+]1[O-]`: the relative growth was 0.0462 (active).

Regarding `C[C@@H]1CCCCO[C@@H](CN(C)C(=O)Nc2ccc3c(c2)OCO3)[C@@H](C)CN([C@@H](C)CO)C(=O)c2cc(NS(=O)(=O)c3ccccc3)ccc2O1`, the relative growth was 1.01.

Take `CCCC[C@@H](O)c1ccccc1`: the relative growth was 0.992. For `COc1ccc(CN(C)C[C@@H]2Oc3c(NC(=O)c4cc(C)nn4C)cccc3C(=O)N([C@@H](C)CO)C[C@H]2C)cc1` the value was 0.957. Consider `Nc1ccc(OCC(=O)N2CCOCC2)cc1`, for which the relative growth is 1.03. `C[C@H]1[C@H](NC(=O)/C(=N\OC(C)(C)C(=O)O)c2csc(N)n2)C(=O)N1S(=O)(=O)O`: the relative growth is 0.0312 (active). As for `CC(=CC(=O)OCCCCCCCCC(=O)O)CC1OCC(CC2OC2C(C)C(C)O)C(O)C1O` (stereo not drawn), the relative growth was 0.526. Consider `C[C@H]1CCCCO[C@H](CN(C)Cc2ccncc2)[C@@H](C)CN([C@@H](C)CO)C(=O)c2cc(NC(=O)C3CCCCC3)ccc2O1`, for which the relative growth is 0.956. As for `Cc1ccc(C(=O)O)c(=O)n1C`, the relative growth is 1.02. Take `O=C(C[C@H]1C[C@H]2c3cc(NS(=O)(=O)c4ccc(F)cc4)ccc3O[C@H]2[C@H](CO)O1)NCc1ccccn1`: the relative growth is 0.998. `Cc1[nH]c(=O)c(C(=O)O)c2c1CCC2`: the relative growth was 0.994. On to `O=C(C[C@@H]1CC[C@@H]2[C@H](COC[C@@H](O)CN2S(=O)(=O)c2cccc(Cl)c2)O1)N1CCOCC1`, for which the relative growth was 1.01. For `CO/N=C(\C(=O)N[C@@H]1C(=O)N2C(C(=O)O)=C(C)CS[C@H]12)c1csc(N)n1` the value was 0.0368 (active). As for `COC1(NC(=O)CSCC#N)C(=O)N2C(C(=O)[O-])=C(CSc3nnnn3C)CSC21.[Na+]` (stereo not drawn), the figure is 0.0458 (active); as for `C[C@H](CO)N1C[C@H](C)[C@H](CN(C)Cc2ccc3c(c2)OCO3)OCCCC[C@H](C)Oc2ccc(NS(=O)(=O)c3ccc(F)cc3)cc2C1=O`, 0.995; as for `CC(N)O.Cc1cc(CC(C)CC(C)(C)C)n(O)c(=O)c1` (stereo not drawn), 0.0449 (active). Consider `C[C@H](CO)N1C[C@H](C)[C@@H](CN(C)Cc2ccc(Oc3ccccc3)cc2)Oc2ccc(NC(=O)C3CC3)cc2C1=O`, for which the relative growth was 0.915. As for `CC(=O)N(C)C[C@@H]1Oc2ncc(C#C[C@@H](C)O)cc2C(=O)N([C@@H](C)CO)C[C@H]1C`, the figure is 1.01; as for `COC12C(COC(N)=O)C3=C(C(=O)C(C)=C(N)C3=O)N1CC1NC12` (stereo not drawn), 0.0503 (active).

For the compound `O=C(O)c1c(O)c2c([nH]c1=O)CCCC2`, the relative growth was 0.104 (active). As to `CO[C@H]1CN(C)C(=O)c2cc(NC(=O)Nc3cccc(F)c3)ccc2OC[C@@H](C)N(C(=O)Nc2c(C)noc2C)C[C@H]1C`, the relative growth was 0.978. For `Cc1noc(C)c1NC(=O)N(C)C[C@H]1OCCCC[C@@H](C)Oc2ccc(NC(=O)C3CCCCC3)cc2C(=O)N([C@@H](C)CO)C[C@H]1C` the value was 0.976; for `C[C@H]1CN([C@@H](C)CO)C(=O)Cc2cc(NS(=O)(=O)c3ccccc3)ccc2O[C@@H]1CN(C)S(C)(=O)=O`, 0.961; for `NC(=O)N/N=C/c1ccc([N+](=O)[O-])o1`, 0.0425 (active).

Turning to `NCC[C@H]1CC[C@H](NC(=O)NC2CCCCC2)[C@H](CO)O1`, the relative growth was 0.986. For `CCC(=O)OC1C(OC2C(C)C(OC3CC(C)(OC)C(O)C(C)O3)C(C)C(=O)OC(CC)C(C)(O)C(O)C(C)C(=O)C(C)CC2(C)O)OC(C)CC1N(C)C.CCCCCCCCCCCCOS(=O)(=O)O` (stereo not drawn) the value was 0.953; for `NCC1CCC(N)C(OC2C(N)CC(N)C(OC3OC(CO)C(O)C(N)C3O)C2O)O1` (stereo not drawn), 0.947; for `CCC(=O)O[C@H]1[C@H](O[C@@H]2[C@@H](C)[C@H](O[C@H]3C[C@@](C)(OC)[C@@H](O)[C@H](C)O3)[C@@H](C)C(=O)O[C@H](CC)[C@@](C)(O)[C@H](O)[C@@H](C)C(=O)[C@H](C)C[C@@]2(C)O)O[C@H](C)C[C@@H]1N(C)C`, 0.947. Take `C[C@H]1CN([C@@H](C)CO)C(=O)Cc2cc(NC(=O)Nc3ccc(C(F)(F)F)cc3)ccc2O[C@@H]1CN(C)C(=O)Nc1ccc(F)cc1`: the relative growth is 1.01. Take `CC1(C)SC2C(NC(=O)C(C(=O)[O-])c3ccccc3)C(=O)N2C1C(=O)[O-].[Na+].[Na+]` (stereo not drawn): the relative growth was 1.1. Regarding `C[C@@H]1CN([C@H](C)CO)C(=O)c2cc(C#CCN(C)C)cnc2O[C@H]1CN(C)C(=O)CCN1CCCCC1`, the relative growth was 0.983. Take `Cc1cn([C@H]2C[C@H](F)[C@@H](CO)O2)c(=O)[nH]c1=O`: the relative growth was 0.276. Take `C[C@@H]1CCCCO[C@@H](CN(C)C(=O)CCC(F)(F)F)[C@H](C)CN([C@H](C)CO)C(=O)c2cc(NS(=O)(=O)c3ccccc3)ccc2O1`: the relative growth was 0.994. Regarding `COc1ccc(NC(=O)N(C)C[C@@H]2Oc3c(NC(=O)CCCCCC(=O)Nc4ccccc4N)cccc3C(=O)N([C@H](C)CO)C[C@H]2C)cc1`, the relative growth was 1.01. Take `C[C@@H]1CN([C@H](C)CO)C(=O)Cc2cc(NC(=O)CCCCCC(=O)Nc3ccccc3N)ccc2O[C@H]1CN(C)C(=O)Nc1cccc2ccccc12`: the relative growth was 0.963. For `Cc1noc(C)c1S(=O)(=O)Nc1ccc2c(c1)CC(=O)N([C@H](C)CO)C[C@@H](C)[C@H](CN(C)C(=O)NC(C)C)O2`, the relative growth was 1.03. As for `CN(C)c1cc(CNCC(C)(C)C)c(O)c2c1C[C@H]1C[C@H]3[C@H](N(C)C)C(=O)[C@H](C(N)=O)C(=O)[C@@]3(O)C(=O)[C@@H]1C2=O`, the relative growth is 0.0692 (active).

Consider `C/C(=C\C(=O)OCCCCCCCCC(=O)O)C[C@@H]1OC[C@H](C[C@@H]2O[C@H]2[C@@H](C)[C@H](C)O)[C@@H](O)[C@H]1O`, for which the relative growth is 0.166 (active). For `CCOC(=O)CCC(=O)O[C@H]1[C@H](O[C@@H]2[C@@H](C)[C@H](O[C@H]3C[C@@](C)(OC)[C@@H](O)[C@H](C)O3)[C@@H](C)C(=O)O[C@H](CC)[C@@](C)(O)[C@H](O)[C@@H](C)C(=O)[C@H](C)C[C@@]2(C)O)O[C@H](C)C[C@@H]1N(C)C` the value was 0.0544 (active); for `C[C@@H]1CN([C@@H](C)CO)C(=O)c2cc(NS(=O)(=O)c3cn(C)cn3)ccc2O[C@@H]1CN(C)Cc1ccncc1`, 0.994; for `Cc1noc(C)c1NC(=O)N(C)C[C@@H]1OCCCC[C@H](C)Oc2ccc(NC(=O)CCC(F)(F)F)cc2C(=O)N([C@H](C)CO)C[C@@H]1C`, 0.979. Take `C[C@H]1CN([C@@H](C)CO)C(=O)c2cc(N(C)C)ccc2O[C@H]1CN(C)S(C)(=O)=O`: the relative growth is 0.993. As to `C=CCC[C@@H](Cc1ccc(F)cc1)C(=O)OC[C@@H](Cc1c[nH]c2ccccc12)NC(=O)[C@@H](CC=C)CC(=O)N(CCO)Cc1ccccc1`, the relative growth is 1.1. In the case of `C[C@H]1CN([C@@H](C)CO)C(=O)Cc2cc(NC(=O)NC3CCCCC3)ccc2O[C@H]1CN(C)S(=O)(=O)c1cn(C)cn1`, the relative growth was 0.985. On to `CCn1cc(C(=O)O)c(=O)c2cnc(N3CCCC3)nc21`, for which the relative growth is 1.09.

For the compound `CC1=C(C(=O)O)N2C(=O)[C@H](NC(=O)[C@@H](N)c3ccccc3)[C@H]2SC1`, the relative growth was 1.02. As for `C[C@@H]1CN([C@@H](C)CO)C(=O)c2cc(NC(=O)Nc3ccc(F)cc3)ccc2O[C@@H](C)CCCCO[C@@H]1CN(C)Cc1ccncc1`, the figure is 0.93; as for `C[C@@H]1CN([C@H](C)CO)C(=O)c2cc(NC(=O)NC3CCCCC3)ccc2O[C@@H](C)CCCCO[C@@H]1CN(C)Cc1ccncc1`, 0.996. In the case of `COc1ccc(CNC(=O)C[C@@H]2CC[C@H]3[C@@H](COc4ccc(NC(=O)C5CC5)cc4C(=O)N3C)O2)cc1`, the relative growth was 1.03.

In the case of `C[C@@H]1CN([C@H](C)CO)C(=O)c2cc(NC(=O)NC3CCCCC3)ccc2O[C@@H](C)CCCCO[C@H]1CN(C)Cc1ccncc1`, the relative growth is 1.02. For `CC[C@@H](C)[C@H]1O[C@@]2(CC[C@@H]1C)C[C@H]1C[C@@H](CC=C(C)[C@@H](O[C@H]3C[C@@H](OC)[C@@H](O[C@H]4C[C@@H](OC)[C@@H](O)[C@@H](C)O4)[C@@H](C)O3)[C@@H](C)C=CC=C3CO[C@H]4[C@@H](O)C(C)=C[C@@H](C(=O)O1)[C@]34O)O2.CO[C@H]1C[C@@H](O[C@@H]2[C@@H](OC)C[C@@H](O[C@@H]3C(C)=CC[C@@H]4C[C@@H](C[C@@]5(CC[C@@H](C)[C@H](C(C)C)O5)O4)OC(=O)[C@@H]4C=C(C)[C@H](O)[C@@H]5OCC(=CC=C[C@@H]3C)[C@@]45O)O[C@@H]2C)O[C@@H](C)[C@@H]1O` the value was 1. As for `C[C@@H]1CN([C@@H](C)CO)C(=O)c2cc(NS(=O)(=O)c3ccc(F)cc3)ccc2O[C@@H](C)CCCCO[C@H]1CN(C)Cc1ccccc1`, the relative growth is 0.979. For `COC(=O)C[C@@H]1CC[C@@H]2[C@@H](COc3ccc(NS(=O)(=O)c4ccccc4Cl)cc3C(=O)N2C)O1` the value was 1.03; for `CC(C)NC(=N)NC(=N)Nc1ccc(Cl)cc1.Cl`, 0.965. In the case of `Cc1ccc(S(=O)(=O)Nc2ccc3c(c2)CC(=O)N([C@@H](C)CO)C[C@@H](C)[C@H](CN(C)CC2CC2)O3)cc1`, the relative growth was 1.02. As to `CNC1CCC(c2ccc(Cl)c(Cl)c2)c2ccccc21.Cl` (stereo not drawn), the relative growth was 0.261. For `C[C@H](CO)N1C[C@H](C)[C@@H](CN(C)C(=O)c2cnccn2)Oc2cc(Br)ccc2S1(=O)=O` the value was 0.986. For `Cc1noc(C)c1NC(=O)N(C)C[C@H]1Oc2ccc(NC(=O)Nc3ccc(C(F)(F)F)cc3)cc2CC(=O)N([C@H](C)CO)C[C@H]1C` the value was 0.935. `C[C@H]1CCCCO[C@H](CN(C)S(C)(=O)=O)[C@@H](C)CN([C@@H](C)CO)C(=O)c2cc(NC(=O)c3ccncc3)ccc2O1`: the relative growth is 1.01.
